{
  "source": "PubChem BioAssay (Tox21)",
  "note": "Results filed as inconclusive are left out. Values without a mark were called inactive. Active and inactive are the calls of the source. Unless noted, calls come from the whole dose curve; as a rule, active = well fitted curve in the direction sought with a large enough effect in the repeat runs; inconclusive = weak or mixed curves; inactive = no such curve, though single readings can be large; an effect the other way counts as inactive or inconclusive. % is set by controls: 0 for no effect and ±100 for the full control effect.",
  "data": [
    {"molecular_target": "Estrogen receptor (Homo sapiens) (UniProt P03372)", "sequence (P03372 whole entry, looked up)": "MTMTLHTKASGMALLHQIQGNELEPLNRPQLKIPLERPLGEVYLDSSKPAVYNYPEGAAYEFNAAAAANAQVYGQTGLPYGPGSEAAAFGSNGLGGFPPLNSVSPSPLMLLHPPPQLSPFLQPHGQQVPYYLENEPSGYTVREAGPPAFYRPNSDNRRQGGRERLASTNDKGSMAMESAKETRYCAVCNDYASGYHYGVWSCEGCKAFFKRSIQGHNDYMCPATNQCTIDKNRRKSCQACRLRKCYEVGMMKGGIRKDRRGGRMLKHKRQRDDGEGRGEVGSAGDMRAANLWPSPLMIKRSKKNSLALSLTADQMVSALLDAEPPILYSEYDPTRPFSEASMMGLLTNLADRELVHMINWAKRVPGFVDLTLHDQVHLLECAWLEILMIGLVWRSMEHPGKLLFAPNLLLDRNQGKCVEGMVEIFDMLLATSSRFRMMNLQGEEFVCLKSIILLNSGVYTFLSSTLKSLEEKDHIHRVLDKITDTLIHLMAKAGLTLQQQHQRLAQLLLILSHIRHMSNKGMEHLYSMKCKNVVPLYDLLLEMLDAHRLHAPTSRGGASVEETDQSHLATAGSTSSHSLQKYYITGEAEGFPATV", "assay": "qHTS assay to identify small molecule antagonists of the estrogen receptor alpha (ER-alpha) signaling pathway using the BG1 cell line in the presence of 0.1 nM 17-beta-estradiol (AID 1259244); note: nearly all actives have a fitted effect of over 50% in size", "conditions": "VM7Luc4E2 (BG1) ERE-luciferase, antagonist mode, 0.1 nM E2, 22 h; series mostly up to 92.4 µM; activity change, negative = inhibition: at the top concentration", "in_short": "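Luciferase signal from VM7Luc4E2 ERE-reporter cells, co-dosed with test compound and 0.1 nM final 17beta-estradiol for 22 h, read with ONE-Glo.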", "values": [
      {"smiles": "Oc1ccc(CCNCCCCCCNCCc2ccccc2)cc1O", "activity change, negative = inhibition": "-8.67% [at 42.5 µM]"},
      {"smiles": "CCN(CCCCOC(=O)c1ccc(OC)c(OC)c1)C(C)Cc1ccc(OC)cc1", "note": "(centres undefined)", "activity change, negative = inhibition": "-12.3% [at 42.5 µM]"},
      {"smiles": "O=Cc1ccc(Cl)c([N+](=O)[O-])c1", "activity change, negative = inhibition": "50.8%"},
      {"smiles": "O=S(=O)(O)c1cc(Cl)c(Cl)cc1Cl", "activity change, negative = inhibition": "-13.8%"},
      {"smiles": "Cc1nc(C)c(C)nc1C", "activity change, negative = inhibition": "-23.1%"},
      {"smiles": "CCn1nc(Cc2ccccc2)cc1C1CCN(C[C@H]2C[C@H](N(C)[C@@H](C(=O)O)C(C)C)C[C@@H]2c2cccc(F)c2)CC1", "activity change, negative = inhibition": "-4.86%"},
      {"smiles": "O=C(Cl)c1cc(Cl)cc(Cl)c1", "activity change, negative = inhibition": "0%"},
      {"smiles": "c1ccc(CCNc2nc(-c3ccccc3)cs2)cc1", "activity change, negative = inhibition": "-0.0461% [at 42.5 µM]"},
      {"smiles": "O=C(N[C@@H](Cc1ccccc1)[C@@H](O)C(=O)N1C[C@@H](O)[C@@H](O)C1)c1cc2cc(Cl)ccc2[nH]1", "activity change, negative = inhibition": "-26.9%"},
      {"smiles": "CC(C)(C)NCC(O)COc1ccc(NC(=O)NC2CCCCC2)cc1", "note": "(centres undefined)", "activity change, negative = inhibition": "35.7% [at 42.5 µM]"},
      {"smiles": "CC(C)(C)c1ccc(CCC=O)cc1", "activity change, negative = inhibition": "-10.8%"},
      {"smiles": "CCOC(=O)CC(O)(CC(=O)OCC)C(=O)OCC", "activity change, negative = inhibition": "1.22%"},
      {"smiles": "CCCC(=O)OCCC(C)C", "activity change, negative = inhibition": "-2.32%"},
      {"smiles": "O=C(c1ccc(Cl)cc1)c1ccc(Cl)cc1", "activity change, negative = inhibition": "17.5%"},
      {"smiles": "Oc1ccc(Oc2ccccc2)cc1", "activity change, negative = inhibition": "19.1%"},
      {"smiles": "O=C(OCCOCCOCCOC(=O)c1ccccc1)c1ccccc1", "activity change, negative = inhibition": "0.652%"},
      {"smiles": "CCCCCCCCCCCCSCCOCCO", "activity change, negative = inhibition": "-2.42% [at 42.5 µM]"},
      {"smiles": "CC(C)=CCC/C(C)=C/C=N/O", "activity change, negative = inhibition": "-18%"},
      {"smiles": "Cc1c(N=C=O)cccc1N=C=O", "activity change, negative = inhibition": "2.57%"},
      {"smiles": "CCC(CC)C(=O)O", "activity change, negative = inhibition": "7.19%"},
      {"smiles": "O=C(O)c1ccccc1-n1cc(C(=O)O)c(=O)c2cc(Nc3c(F)cc(F)cc3Cl)c(Cl)cc21", "activity change, negative = inhibition": "2.45%"},
      {"smiles": "Clc1cc(Cl)c2c(c1)N=C1CCCCCN1C2", "activity change, negative = inhibition": "75.1% [at 42.5 µM]"}
    ]},
    {"test_system": "not listed separately", "assay": "qHTS assay to identify small molecule phospholipidosis (PLD) inducers (AID 1259344; active = well fitted curve in the direction sought with a large enough effect; an effect the other way counts as inactive or inconclusive)", "conditions": "HepG2 phospholipidosis, LipidTOX Red imaging, 24 h; series mostly up to 38.3 µM; PLD induction: at the top concentration", "in_short": "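Read-out is LipidTOX Red fluorescence (ex 595/em 615) imaged in HepG2 cells after 24 h compound exposure at 37 C, with Hoechst nuclear counterstain (ex 352/em 461) allowing per-cell normalisation.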", "values": [
      {"smiles": "CC(C(=O)O)c1ccc2c(c1)Cc1cccnc1O2", "note": "(centres undefined)", "PLD induction": "0.483%"},
      {"smiles": "Oc1ccc(CCNCCCCCCNCCc2ccccc2)cc1O", "PLD induction": "-4.62%"},
      {"smiles": "CCN(CCCCOC(=O)c1ccc(OC)c(OC)c1)C(C)Cc1ccc(OC)cc1", "note": "(centres undefined)", "PLD induction": "2.82% [at 15.5 µM]"},
      {"smiles": "c1ccc(CCNc2nc(-c3ccccc3)cs2)cc1", "PLD induction": "-3.9%"},
      {"smiles": "CC(C)(C)NCC(O)COc1ccc(NC(=O)NC2CCCCC2)cc1", "note": "(centres undefined)", "PLD induction": "12.6%"},
      {"smiles": "CC1=C(C)C(=O)C(CCCCC#CCCCC#CCO)=C(C)C1=O", "PLD induction": "2.11%"},
      {"smiles": "C[C@H](CN1CCCC1)C(=O)c1ccc(C(F)(F)F)cc1", "PLD induction": "-1.6%"},
      {"smiles": "CCCCCCCCCCCCSCCOCCO", "PLD induction": "0.646%"},
      {"smiles": "CCOC(C)OCC", "PLD induction": "-0.141%"}
    ]},
    {"test_system": "not listed separately", "assay": "qHTS assay to identify small molecule HDAC inhibitors (AID 1259364); note: potency is the fitted concentration of half-maximal effect;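 note: wild-type HCT-116 cells with endogenous class I/II HDAC activity; nearly all actives have a fitted effect of over 45% in size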; for activity change, negative = inhibition: top concentration of the series differs between compounds", "conditions": "HCT-116 HDAC-Glo I/II luminescence, 2 h; series mostly up to 92.4 µM; activity change, negative = inhibition: at the top concentration", "in_short": "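HCT-116 wt cells, 1,500/well, overnight attach. Compounds (DMSO) 2 h, 37 °C. HDAC-Glo I/II, 30 min RT. Luminescence.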", "values": [
      {"smiles": "CC(C(=O)O)c1ccc2c(c1)Cc1cccnc1O2", "note": "(centres undefined)", "activity change, negative = inhibition": "-17.8% [at 42.5 µM]"},
      {"smiles": "Cc1cc(SC2=C(O)C[C@@](CCc3ccc(N)cc3)(C(C)C)OC2=O)c(C(C)(C)C)cc1CO", "activity change, negative = inhibition": "-2.3%"},
      {"smiles": "Oc1ccc(CCNCCCCCCNCCc2ccccc2)cc1O", "activity change, negative = inhibition": "3.05% [at 42.5 µM]"},
      {"smiles": "CCN(CCCCOC(=O)c1ccc(OC)c(OC)c1)C(C)Cc1ccc(OC)cc1", "note": "(centres undefined)", "activity change, negative = inhibition": "4.03% [at 42.5 µM]"},
      {"smiles": "O=Cc1ccc(Cl)c([N+](=O)[O-])c1", "activity change, negative = inhibition": "-5.47%"},
      {"smiles": "CC(C)CCCCCCCOC(=O)c1ccc(C(=O)OCCCCCCCC(C)C)c(C(=O)OCCCCCCCC(C)C)c1", "activity change, negative = inhibition": "-11.8%"},
      {"smiles": "Cc1ccc(NC(=O)c2ccc(CN3CCN(C)CC3)cc2)cc1Nc1nccc(-c2cccnc2)n1", "activity change, negative = inhibition": "-0.68% [at 42.5 µM]"},
      {"smiles": "O=S(=O)(O)c1cc(Cl)c(Cl)cc1Cl", "activity change, negative = inhibition": "1.19%"},
      {"smiles": "Cc1nc(C)c(C)nc1C", "activity change, negative = inhibition": "-4.31%"},
      {"smiles": "CCn1nc(Cc2ccccc2)cc1C1CCN(C[C@H]2C[C@H](N(C)[C@@H](C(=O)O)C(C)C)C[C@@H]2c2cccc(F)c2)CC1", "activity change, negative = inhibition": "7.76%"},
      {"smiles": "O=C(Cl)c1cc(Cl)cc(Cl)c1", "activity change, negative = inhibition": "-16.4%"},
      {"smiles": "c1ccc(CCNc2nc(-c3ccccc3)cs2)cc1", "Potency": "2980 nM (active)"},
      {"smiles": "O=C(N[C@@H](Cc1ccccc1)[C@@H](O)C(=O)N1C[C@@H](O)[C@@H](O)C1)c1cc2cc(Cl)ccc2[nH]1", "activity change, negative = inhibition": "4.31%"},
      {"smiles": "CC(C)(C)NCC(O)COc1ccc(NC(=O)NC2CCCCC2)cc1", "note": "(centres undefined)", "activity change, negative = inhibition": "11.5% [at 42.5 µM]"},
      {"smiles": "CC(C)(C)c1ccc(CCC=O)cc1", "activity change, negative = inhibition": "-0.799%"},
      {"smiles": "CC(C)(Cc1c[nH]c2ccccc12)NCC(O)COc1ccccc1C#N", "note": "(centres undefined)", "activity change, negative = inhibition": "9.81% [at 42.5 µM]"},
      {"smiles": "CCOC(=O)CC(O)(CC(=O)OCC)C(=O)OCC", "activity change, negative = inhibition": "2.4%"},
      {"smiles": "CCCC(=O)OCCC(C)C", "activity change, negative = inhibition": "3.08%"},
      {"smiles": "CC1=C(C)C(=O)C(CCCCC#CCCCC#CCO)=C(C)C1=O", "activity change, negative = inhibition": "-9.35% [at 42.5 µM]"},
      {"smiles": "C[C@H](CN1CCCC1)C(=O)c1ccc(C(F)(F)F)cc1", "activity change, negative = inhibition": "4.78% [at 42.5 µM]"},
      {"smiles": "C=CC(C)CCC=C(C)C", "note": "(centres undefined)", "activity change, negative = inhibition": "-4.08%"},
      {"smiles": "O=C(c1ccc(Cl)cc1)c1ccc(Cl)cc1", "activity change, negative = inhibition": "-20.4%"},
      {"smiles": "CCC(=O)O[C@]1(C(=O)COC)[C@@H](C)C[C@H]2[C@@H]3CCC4=CC(=O)C=C[C@]4(C)C3(F)[C@@H](O)C[C@@]21C", "note": "(some centres undefined)", "activity change, negative = inhibition": "-0.989% [at 42.5 µM]"},
      {"smiles": "COC(=O)C(C)(C)C", "activity change, negative = inhibition": "-0.489%"},
      {"smiles": "C=C[Si](OCC)(OCC)OCC", "activity change, negative = inhibition": "7.36%"},
      {"smiles": "Oc1ccc(Oc2ccccc2)cc1", "activity change, negative = inhibition": "-11%"},
      {"smiles": "C=CC(O)CCCCC", "note": "(centres undefined)", "activity change, negative = inhibition": "1.52%"},
      {"smiles": "O=C1c2ccccc2C(=O)C1c1ccc2ccccc2n1", "Potency": "1910 nM (active)"},
      {"smiles": "O=C(OCCOCCOCCOC(=O)c1ccccc1)c1ccccc1", "activity change, negative = inhibition": "0.738%"},
      {"smiles": "c1ccc(CN(Cc2ccccc2)Cc2ccccc2)cc1", "activity change, negative = inhibition": "-1.75%"},
      {"smiles": "CCCCCCCCCCCCSCCOCCO", "activity change, negative = inhibition": "-0.241% [at 42.5 µM]"},
      {"smiles": "CC(C)=CCC/C(C)=C/C=N/O", "activity change, negative = inhibition": "0.229%"},
      {"smiles": "Cc1c(N=C=O)cccc1N=C=O", "activity change, negative = inhibition": "0.651%"},
      {"smiles": "CCC(CC)C(=O)O", "activity change, negative = inhibition": "-0.161%"},
      {"smiles": "O=C(O)c1ccccc1-n1cc(C(=O)O)c(=O)c2cc(Nc3c(F)cc(F)cc3Cl)c(Cl)cc21", "activity change, negative = inhibition": "4.85%"},
      {"smiles": "CCCN(C1CCN(C(=O)C2CCNCC2)CC1)[C@@H]1CCc2ccc(OC)cc2C1", "activity change, negative = inhibition": "0.729%"},
      {"smiles": "C=C[Si]1(C)O[Si](C)(C=C)O[Si](C)(C=C)O[Si](C)(C=C)O1", "note": "(centres undefined)", "activity change, negative = inhibition": "-5.38%"},
      {"smiles": "CCOC(C)OCC", "activity change, negative = inhibition": "5.58%"}
    ]}
  ]
}
